Assay results: PubChem BioAssay (NCATS)
Results filed as inconclusive are left out. Where a call stands in place of a potency, no number is given. Calls of active or inactive are those of the source. The call rests on the fitted dose curve; in most records, active means well fitted curve in the direction sought with a large enough effect; inconclusive means small, poorly fitted or top-dose-only effect, or another doubt; inactive means no such curve, though single readings can be large or run the other way.

These molecules were tested against Calcium and integrin-binding protein 1 (Homo sapiens) (UniProt Q99828) (assay: Validation qHTS for Identification of Calcium Integrin Binding protein 1 (CIB1) Competitor (AID 1508618)). Settings: CIB1-GST / FITC-alphaIIb peptide fluorescence polarization; series mostly up to 114 µM.
Text: Assay Provider: Ulhas P. Naik, PhD
Sidney Kimmel Medical College
Thomas Jefferson University, Philadelphia, PA
Primary function of platelets is to maintain hemostasis. At the site of vascular injury, platelets adhere to adhesive proteins such as collagen and von Willebrand factor. Adherent platelets are activated and generate soluble platelet agonists such as thrombin, ADP and thromboxane A2. Following exposure of circulating platelets to these agonists, results in platelet shape change, granule secretion and activation of platelet integrin alphaIIb-beta3. Ligand binding to activated integrin alphaIIb-beta3 triggers outside-in signaling, leading to platelet aggregation, stabilization of platelet plug, and clot retraction. Upon atherosclerotic plaque rupture also causes platelet plug formation, which underlies a number of cardiovascular diseases such as myocardial infraction and stroke. A number of anti-platelet drugs such as aspirin, clopidogrel, prasugrel, vorapaxar, and eptifibatide are currently available to prevent the thrombotic complications. However, these anti-platelet agents have several limitations including inherent variability in individual responses, developing resistance, and serious bleeding side effects. For these reasons they are not suitable for long-term protection. Based on the experiences with current anti-platelet drugs, it appears that the most useful therapeutic approach is to intersect the secondary responses such as integrin outside-in signaling or recruitment of platelets by TxA2 and secreted ADP. Compounds, which can largely preserve the primary hemostatic function of platelets but inhibit secondary response will be most desired therapeutic agents for treatment of cardiovascular disease.
CIB1 is a calcium integrin binding protein, which specifically interact with the alphaIIb subunit of integrin alphaIIb-beta3. Binding of CIB1 to alphaIIb regulates the outside-in signaling in platelets, which is needed for thrombus stabilization and thrombus growth. […] Therefore, we propose that discovery of a small molecule that can prevent the association of CIB1 and alphaIIb-beta3 will be a potential anti-platelet agent that can block the thrombus formation without undue effect on hemostasis.
To develop fluorescence polarization (FP) assay using fluorescently labeled alphaIIb peptide and CIB1 protein. Using FP assay characterize the binding affinity, competitive inhibition, and acceptable Z factor (0.5 to1) in order to perform the HTS to identify small molecule compound that can prevent CIB1 binding to platelet integrin alphaIIbbeta3. This assay is screened against the NCATS LOPAC library to validate the amenability of the assay to qHTS.
[1] Naik MU, Nigam A, Manrai P, et al. CIB1 deficiency results in impaired thrombosis: the potential role of CIB1 in outside-in signaling through integrin alpha IIb beta 3. J Thromb Haemost. 2009;7(11):1906-1914. doi:10.1111/j.1538-7836.2009.03581.
SEQUENCE No. (1, 2, 3, etc.); […] (e.g., Cells, Incubation, Reagent, etc.); VALUE and DESCRIPTION.
1; Reagent; 3 uL; Protein or buffer (4/3x)
2; Compound; 46 nL; Control inhibitor / compound library
3; Time; 15 min; Room temperature incubation
4; Reagent; 1 uL; Fluorescent labeled peptide (4x)
5; Time; 1000 rpm; Centrifuge
6; Time; 15 min; Room temperature incubation
7; Detection; Ex 480/ Em 540; ViewLux Fluorescence Read
NOTES (numbers refer to sequence above)
1; Protein Mixture: C1B1-GST (final concentrations of 1 uM). Buffer composition: 5 mM HEPES pH 7.4, 125 mM NaCl, 5 mM CaCl2, 0.01% Tween20.
2; Control Inhibitor: unlabeled peptide (final concentration range 17.4 nM to 572 uM). Compound Library final concentration range 18.3 nM to 114 uM.
3; Room temperature incubation.
4; Fluorescent Labeled Peptide: FITC-aIIb (final concentration of 100 nM). Sequence of alphaIIb peptide: Acetyl-[…]-FITC (purity is 95.83%).
6; Room temperature incubation.
[…]

Chain of Calcium and integrin-binding protein 1 (Homo sapiens) (Q99828 whole entry, looked up): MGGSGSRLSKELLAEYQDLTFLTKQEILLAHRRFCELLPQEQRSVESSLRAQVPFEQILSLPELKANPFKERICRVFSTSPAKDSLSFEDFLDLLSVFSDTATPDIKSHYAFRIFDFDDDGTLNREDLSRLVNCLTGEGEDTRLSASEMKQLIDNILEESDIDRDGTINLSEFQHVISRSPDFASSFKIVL

| SMILES | Potency |
| --- | --- |
| c1ccc(C2CN3CCSC3=N2)cc1 (stereo not given) | inactive |
| COC(=O)C(C)(N)Cc1ccc(O)cc1 (stereo not given) | inactive |
| NC(N)=NC(N)=Nc1ccccc1 | inactive |
| c1ccc2nc(C3=NCCN3)ccc2c1 | inactive |
| CC(=O)[C@H]1CCC2C3CC=C4C[C@@H](OS(=O)(=O)O)CC[C@]4(C)C3CC[C@@]21C (stereo not given in full) | inactive |
| C#CC(N)CCC(=O)O (stereo not given) | inactive |
| CC(C)Cn1c(=O)n(C)c(=O)c2[nH]cnc21 | inactive |
| COc1ccccc1N1CCN(CCCNc2c(C)c(=O)n(C)c(=O)n2C)CC1 | inactive |
| Oc1ccc(/C=C/c2ccc(/C=C/c3ccc(O)cc3)c(Br)c2)cc1 | inactive |
| O=C(O)C1=CCCNC1 | inactive |
| CCCn1c(=O)c2[nH]c(C3CCCC3)nc2n(CCC)c1=O | inactive |
| NC1C=CC=C(C(=O)O)C1 (stereo not given) | inactive |
| NCC(O)(CS(=O)(=O)O)c1ccc(Cl)cc1 (stereo not given) | inactive |
| NCCCNCCCCNCCCN | inactive |
| CCCCCCN(CCCCCC)C(=O)Cc1c(-c2ccc(F)cc2)[nH]c2ccccc12 | inactive |
| N[C@@H](CS(=O)O)C(=O)O | inactive |
| Nc1ncnc2c1c(-c1ccc(Oc3ccccc3)cc1)cn2C1CCCC1 | inactive |
| CC[n+]1c(/C=C/C=C2/N(C)c3ccccc3C2(C)C)sc2ccccc21 | inactive |
| COc1cc2c(CCNC(C)=O)c[nH]c2cc1O | inactive |
| COc1ccc(-c2ccc(N)[n+](CCCC(=O)O)n2)cc1 | inactive |

| SMILES | Potency |
| --- | --- |
| N[C@H]1CONC1=O | inactive |
| CCCN(CCc1ccccc1)C1CCc2c(O)cccc2C1 (stereo not given) | inactive |
| CNc1cc(NS(=O)(=O)c2ccc(N)cc2)nc(NC)n1 | inactive |
| O=c1ccc2c(OCCCCc3ccccc3)c3ccoc3cc2o1 | inactive |
| CC(C)(C)c1ccc(/C=C/C(=O)Nc2ccc3c(c2)OCCO3)cc1 | inactive |
| COc1ccc2c(c1)c(CC(=O)O)c(C)n2C(=O)c1ccccc1 | inactive |
| CC(C)(C)NCC(O)COc1cccc2[nH]c(=O)[nH]c12 (stereo not given) | inactive |
| CCCCCCC(=O)OC1CC(C)(C)NC(C)(C)C1 | inactive |
| O=C(O)c1cc(=O)cc(C(=O)O)[nH]1 | inactive |
| CC#CCOC(=O)c1c(C)nc2sc3c(c2c1N)CCC(O)C3 (stereo not given) | inactive |
| C=C(C)C1CC=C(C(=O)O)CC1 (stereo not given) | inactive |
| CN(C)C(=O)/N=N/C(=O)N(C)C | inactive |
| CCCc1c(-c2ccc(O)cc2)nn(-c2ccc(O)cc2)c1-c1ccc(O)cc1 | inactive |
| NC(=O)CC[C@H](N)C(=O)O | inactive |
| CCCCCCCCCCCCCCSCC(=O)O | inactive |
| N[C@@H](CCCC(=O)O)C(=O)O | inactive |
| Nc1ncnc2c1nc(Br)n2C1OC2COP(=O)(O)O[C@@H]2C1O (stereo not given in full) | inactive |
| N[C@@H](Cc1ccc(O)c(I)c1)C(=O)O | inactive |
| N=C(N)c1ccccc1 | inactive |
| C#CCn1c(=O)c2c(ncn2C)n(C)c1=O | inactive |
